A short description of experiment [1]: small molecules captured by biotinylated probe aFSTL3 – biochemical, small-molecule microarray, fluorescence 635/667, stem cell growth factor project, primary screen (AID 1064).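 Further: measures binding of the biotinylated anti-FSTL3 antibody to printed compounds.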 To be noted: higher = more signal.
The nature of experiment [2]: binders from COS7 lysate, DM2A8 probe, primary screen, torsin A project, cell lysate, small-molecule microarray, fluorescence 635/667 (AID 1065). The conditions noted are these: higher = more signal, COS7 lysate expressing mutant human TOR1A.
Experiment [3] can be described thus: small molecules captured by biotinylated probe aFGF2 – biochemical, small-molecule microarray, fluorescence 635/667, stem cell growth factor project, primary screen (AID 1067).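 Further: measures binding of biotinylated aFGF2 protein to printed compounds on slides; z-score merges feature fluorescence and signal-to-noise across triplicate slides.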 The conditions noted are these: higher = more signal.
Experiment [4] in a line: small molecules captured by biotinylated probe aFGF10 – biochemical, small-molecule microarray, fluorescence 635/667, stem cell growth factor project, primary screen (AID 1071).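 Further: score merges 667 nm spot intensity and signal to noise from triplicate slides.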 To be noted: higher = more signal.
The target in experiment [5] is Neurogenic locus notch homolog protein 2 (Homo sapiens) (UniProt Q04721). The experiment can be described thus: small molecules binding Notch2 protein – biochemical, small-molecule microarray, 635 nm fluorescence, stem cell growth factors, primary screen (AID 1073). To be noted: higher = more signal.
Neurogenic locus notch homolog protein 2 (Homo sapiens), sequence (Q04721 whole entry, looked up, canonical isoform): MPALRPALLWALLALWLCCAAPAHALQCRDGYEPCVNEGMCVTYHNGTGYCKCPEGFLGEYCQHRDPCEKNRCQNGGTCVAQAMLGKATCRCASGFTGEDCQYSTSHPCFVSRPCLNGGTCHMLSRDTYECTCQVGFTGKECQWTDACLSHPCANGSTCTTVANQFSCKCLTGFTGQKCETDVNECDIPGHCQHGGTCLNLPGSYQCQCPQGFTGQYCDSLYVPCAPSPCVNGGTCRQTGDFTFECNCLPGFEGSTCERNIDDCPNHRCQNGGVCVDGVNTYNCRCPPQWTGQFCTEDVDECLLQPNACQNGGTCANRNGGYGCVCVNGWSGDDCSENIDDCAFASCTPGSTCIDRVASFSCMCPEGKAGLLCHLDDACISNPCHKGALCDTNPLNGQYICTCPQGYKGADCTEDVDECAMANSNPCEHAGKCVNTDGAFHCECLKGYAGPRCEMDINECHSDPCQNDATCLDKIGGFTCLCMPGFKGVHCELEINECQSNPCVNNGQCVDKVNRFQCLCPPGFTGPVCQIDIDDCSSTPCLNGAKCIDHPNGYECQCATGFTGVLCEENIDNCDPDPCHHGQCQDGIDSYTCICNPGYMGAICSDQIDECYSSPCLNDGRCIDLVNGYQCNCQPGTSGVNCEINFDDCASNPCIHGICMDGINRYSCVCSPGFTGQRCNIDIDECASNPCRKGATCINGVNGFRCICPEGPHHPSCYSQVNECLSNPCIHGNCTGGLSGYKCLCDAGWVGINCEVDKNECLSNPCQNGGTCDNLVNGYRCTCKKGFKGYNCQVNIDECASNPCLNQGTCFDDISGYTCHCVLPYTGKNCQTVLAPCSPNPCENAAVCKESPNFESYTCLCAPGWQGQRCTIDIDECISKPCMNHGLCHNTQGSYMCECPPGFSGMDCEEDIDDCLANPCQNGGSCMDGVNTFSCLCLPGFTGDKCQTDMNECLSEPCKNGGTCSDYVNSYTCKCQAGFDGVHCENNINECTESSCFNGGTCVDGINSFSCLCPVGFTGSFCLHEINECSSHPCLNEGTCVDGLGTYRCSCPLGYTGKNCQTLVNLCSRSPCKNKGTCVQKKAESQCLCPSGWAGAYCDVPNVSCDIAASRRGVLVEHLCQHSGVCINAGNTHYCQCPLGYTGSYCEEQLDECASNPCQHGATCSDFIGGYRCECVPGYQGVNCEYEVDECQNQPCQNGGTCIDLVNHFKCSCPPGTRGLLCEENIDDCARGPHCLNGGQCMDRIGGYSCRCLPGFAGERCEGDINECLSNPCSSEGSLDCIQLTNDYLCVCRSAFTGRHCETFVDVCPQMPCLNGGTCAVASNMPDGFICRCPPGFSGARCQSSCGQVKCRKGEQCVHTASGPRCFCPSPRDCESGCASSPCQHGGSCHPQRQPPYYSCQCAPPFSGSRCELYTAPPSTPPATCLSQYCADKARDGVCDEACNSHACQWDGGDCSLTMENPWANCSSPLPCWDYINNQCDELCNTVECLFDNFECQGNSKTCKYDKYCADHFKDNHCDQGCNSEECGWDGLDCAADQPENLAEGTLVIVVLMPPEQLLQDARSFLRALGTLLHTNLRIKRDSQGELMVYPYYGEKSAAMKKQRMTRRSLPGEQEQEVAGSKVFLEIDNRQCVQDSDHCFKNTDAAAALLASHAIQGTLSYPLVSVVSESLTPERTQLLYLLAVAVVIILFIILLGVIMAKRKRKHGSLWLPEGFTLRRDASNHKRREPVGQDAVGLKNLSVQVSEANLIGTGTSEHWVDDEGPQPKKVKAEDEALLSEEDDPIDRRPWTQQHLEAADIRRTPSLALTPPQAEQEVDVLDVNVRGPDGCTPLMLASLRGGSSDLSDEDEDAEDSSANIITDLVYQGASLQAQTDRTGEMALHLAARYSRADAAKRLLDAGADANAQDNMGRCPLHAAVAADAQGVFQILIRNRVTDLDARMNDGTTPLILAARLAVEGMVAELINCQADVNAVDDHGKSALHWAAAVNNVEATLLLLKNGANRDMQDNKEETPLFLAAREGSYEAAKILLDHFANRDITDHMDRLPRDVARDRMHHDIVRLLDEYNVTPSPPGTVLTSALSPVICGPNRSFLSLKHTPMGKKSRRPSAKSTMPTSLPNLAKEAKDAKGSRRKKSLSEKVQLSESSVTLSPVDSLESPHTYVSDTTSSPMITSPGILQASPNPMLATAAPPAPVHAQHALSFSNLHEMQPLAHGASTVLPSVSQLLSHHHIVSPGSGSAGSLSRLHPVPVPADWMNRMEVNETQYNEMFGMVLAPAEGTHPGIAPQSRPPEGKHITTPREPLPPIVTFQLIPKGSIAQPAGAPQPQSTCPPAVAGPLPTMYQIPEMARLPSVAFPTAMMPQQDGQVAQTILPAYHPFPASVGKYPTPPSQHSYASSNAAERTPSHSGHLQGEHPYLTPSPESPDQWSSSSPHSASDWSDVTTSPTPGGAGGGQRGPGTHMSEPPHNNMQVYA
Experiment [6] deals with Pro-neuregulin-1, membrane-bound isoform (Homo sapiens) (UniProt Q02297). The experiment in a line: small molecules binding neuregulin-1 protein – biochemical, small-molecule microarray, fluorescence 635/667, psychiatric disease protein project, primary screen (AID 1075).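 Further: score combines 667 nm spot fluorescence with signal to noise.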 The conditions noted are these: NRG1 binding, 635 nm fluorescence, higher = more signal.
Experiment [7] has as its system Neuregulin-1 EGF-like domain. The experiment can be described thus: small molecules binding NRG1 EGF domain – biochemical, small-molecule microarray, 635 nm fluorescence, primary screen (AID 1081).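 Further: binding of the protein to compounds printed on small-molecule microarray slides.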 To be noted: higher = more signal.
Experiment [8] is described as follows: FRG1 expression reporter modulators in myotubes – cell-based, C2C12 myotubes, firefly/Renilla luciferase, luminescence, FRG1 inhibition for FSHD, primary screen (AID 1084). To be noted: FRG1 promoter luciferase, higher = more signal, called active from +8 up or from −8 down.
Experiment [9] is described as follows: small molecules captured by biotinylated probe aFST – biochemical, small-molecule microarray, fluorescence 635/667, stem cell growth factor project, primary screen (AID 1086).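 Further: score merges 667 nm fluorescence with signal-to-noise of each printed compound spot.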 The conditions noted are these: higher = more signal.
Experiment [10] is described as follows: binders of probe aHhip on microarray, primary screen, stem cell growth factor project, biochemical, small-molecule microarray, fluorescence 635/667 (AID 1087).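 Further: score merges spot fluorescence at 667nm with spot signal to noise ratio.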 To be noted: higher = more signal.
For experiment [11], the system named is PRMT1 (protein arginine N-methyltransferase 1). The experiment in a line: small molecules binding arginine methyltransferase PRMT1 – biochemical, small-molecule microarray, 635 nm fluorescence, primary screen (AID 1088).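 Further: binding of Prmt1 protein to compounds spotted on small-molecule microarray slides.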 The conditions noted are these: higher = more signal.
Experiment [12] can be described thus: growth effects on S. cerevisiae YJM789 – YJM789 clinical isolate, OD600, 24 h, basal, primary screen (AID 1089).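 Further: growth of clinical yeast isolate S. cerevisiae YJM 789 seeded 1000 cells per well; test concentration not given here.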 The conditions noted are these: higher = more signal, called active from +8 up or from −8 down.
The nature of experiment [13]: S. pombe growth modifiers, basal conditions – strain 972, OD600, 24 h, no modulator, primary screen (AID 1090).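 Further: basal condition with compound alone and no growth modifier present; test concentration not given here.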 To be noted: S. pombe 972 growth, higher = more signal, called active from +8 up or from −8 down.
The nature of experiment [14]: budding yeast growth modifiers under rapamycin – strain BY4716, OD600, 96 h, primary screen (AID 1091). Further: test concentration not given here. To be noted: S. cerevisiae BY4716 + rapamycin, higher = more signal, called active from +8 up or from −8 down.
Experiment [15] concerns the target Torsin-1A-interacting protein 2 (Homo sapiens) (UniProt Q8NFQ8). The experiment in a line: small molecules binding lysate-expressed LULL1 – cell lysate, human LULL1 lysate, 635/667 nm fluorescence, primary screen (AID 1092).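 Further: probe is lysate of COS7 cells overexpressing human LULL1; score merges per-feature 667 nm fluorescence with signal-to-noise.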 To be noted: small-molecule microarray, hLULL1 lysate binding, 635 nm fluorescence; higher = more signal.
The nature of experiment [16]: optical density change of DRC41 E. coli – strain DRC41, OD650, 24 h, E. coli filamentation project, primary screen (AID 1093).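 Further: MC1000 strain lacking acrAB efflux and sulA so SOS filamentation is blocked; test concentration not given here.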 The conditions noted are these: E. coli DRC41 growth, higher = more signal, called active from +8 up or from −8 down.
Experiment [17] can be described thus: probe aLefty2 binding to arrayed compounds – biochemical, biotinylated probe, 635/667 nm fluorescence, primary screen (AID 1094).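 Further: score merges spot fluorescence near 667 nm with spot signal-to-noise ratio.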 To be noted: small-molecule microarray, higher = more signal.
In experiment [18] the test system is Noggin (protein binding on small-molecule microarray). The experiment can be described thus: small molecules binding Noggin protein – biochemical, 635/667 nm fluorescence, primary screen (AID 1095).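 Further: score merges 667 nm feature fluorescence with signal to noise over triplicate slides.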 The conditions noted are these: 635 nm fluorescence, higher = more signal.
Experiment [19] has as its target Neurogenic locus notch homolog protein 3 (Homo sapiens) (UniProt Q9UM47). The experiment in a line: small molecules binding NOTCH3 protein – biochemical, 635/667 nm fluorescence, primary screen (AID 1096). To be noted: small-molecule microarray, 635 nm fluorescence, higher = more signal.
Experiment [20] can be described thus: probe aEGFR binding to arrayed compounds – biochemical, biotinylated probe, 635/667 nm fluorescence, primary screen (AID 1097).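 Further: probe is a biotinylated anti-EGFR antibody binding compounds printed on slides; score combines fluorescence near 667 nm and signal to noise of each spot.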 The conditions noted are these: small-molecule microarray, higher = more signal.

Calls of active or inactive are those of the source.

Neurogenic locus notch homolog protein 3 (Homo sapiens), sequence (Q9UM47 whole entry, looked up): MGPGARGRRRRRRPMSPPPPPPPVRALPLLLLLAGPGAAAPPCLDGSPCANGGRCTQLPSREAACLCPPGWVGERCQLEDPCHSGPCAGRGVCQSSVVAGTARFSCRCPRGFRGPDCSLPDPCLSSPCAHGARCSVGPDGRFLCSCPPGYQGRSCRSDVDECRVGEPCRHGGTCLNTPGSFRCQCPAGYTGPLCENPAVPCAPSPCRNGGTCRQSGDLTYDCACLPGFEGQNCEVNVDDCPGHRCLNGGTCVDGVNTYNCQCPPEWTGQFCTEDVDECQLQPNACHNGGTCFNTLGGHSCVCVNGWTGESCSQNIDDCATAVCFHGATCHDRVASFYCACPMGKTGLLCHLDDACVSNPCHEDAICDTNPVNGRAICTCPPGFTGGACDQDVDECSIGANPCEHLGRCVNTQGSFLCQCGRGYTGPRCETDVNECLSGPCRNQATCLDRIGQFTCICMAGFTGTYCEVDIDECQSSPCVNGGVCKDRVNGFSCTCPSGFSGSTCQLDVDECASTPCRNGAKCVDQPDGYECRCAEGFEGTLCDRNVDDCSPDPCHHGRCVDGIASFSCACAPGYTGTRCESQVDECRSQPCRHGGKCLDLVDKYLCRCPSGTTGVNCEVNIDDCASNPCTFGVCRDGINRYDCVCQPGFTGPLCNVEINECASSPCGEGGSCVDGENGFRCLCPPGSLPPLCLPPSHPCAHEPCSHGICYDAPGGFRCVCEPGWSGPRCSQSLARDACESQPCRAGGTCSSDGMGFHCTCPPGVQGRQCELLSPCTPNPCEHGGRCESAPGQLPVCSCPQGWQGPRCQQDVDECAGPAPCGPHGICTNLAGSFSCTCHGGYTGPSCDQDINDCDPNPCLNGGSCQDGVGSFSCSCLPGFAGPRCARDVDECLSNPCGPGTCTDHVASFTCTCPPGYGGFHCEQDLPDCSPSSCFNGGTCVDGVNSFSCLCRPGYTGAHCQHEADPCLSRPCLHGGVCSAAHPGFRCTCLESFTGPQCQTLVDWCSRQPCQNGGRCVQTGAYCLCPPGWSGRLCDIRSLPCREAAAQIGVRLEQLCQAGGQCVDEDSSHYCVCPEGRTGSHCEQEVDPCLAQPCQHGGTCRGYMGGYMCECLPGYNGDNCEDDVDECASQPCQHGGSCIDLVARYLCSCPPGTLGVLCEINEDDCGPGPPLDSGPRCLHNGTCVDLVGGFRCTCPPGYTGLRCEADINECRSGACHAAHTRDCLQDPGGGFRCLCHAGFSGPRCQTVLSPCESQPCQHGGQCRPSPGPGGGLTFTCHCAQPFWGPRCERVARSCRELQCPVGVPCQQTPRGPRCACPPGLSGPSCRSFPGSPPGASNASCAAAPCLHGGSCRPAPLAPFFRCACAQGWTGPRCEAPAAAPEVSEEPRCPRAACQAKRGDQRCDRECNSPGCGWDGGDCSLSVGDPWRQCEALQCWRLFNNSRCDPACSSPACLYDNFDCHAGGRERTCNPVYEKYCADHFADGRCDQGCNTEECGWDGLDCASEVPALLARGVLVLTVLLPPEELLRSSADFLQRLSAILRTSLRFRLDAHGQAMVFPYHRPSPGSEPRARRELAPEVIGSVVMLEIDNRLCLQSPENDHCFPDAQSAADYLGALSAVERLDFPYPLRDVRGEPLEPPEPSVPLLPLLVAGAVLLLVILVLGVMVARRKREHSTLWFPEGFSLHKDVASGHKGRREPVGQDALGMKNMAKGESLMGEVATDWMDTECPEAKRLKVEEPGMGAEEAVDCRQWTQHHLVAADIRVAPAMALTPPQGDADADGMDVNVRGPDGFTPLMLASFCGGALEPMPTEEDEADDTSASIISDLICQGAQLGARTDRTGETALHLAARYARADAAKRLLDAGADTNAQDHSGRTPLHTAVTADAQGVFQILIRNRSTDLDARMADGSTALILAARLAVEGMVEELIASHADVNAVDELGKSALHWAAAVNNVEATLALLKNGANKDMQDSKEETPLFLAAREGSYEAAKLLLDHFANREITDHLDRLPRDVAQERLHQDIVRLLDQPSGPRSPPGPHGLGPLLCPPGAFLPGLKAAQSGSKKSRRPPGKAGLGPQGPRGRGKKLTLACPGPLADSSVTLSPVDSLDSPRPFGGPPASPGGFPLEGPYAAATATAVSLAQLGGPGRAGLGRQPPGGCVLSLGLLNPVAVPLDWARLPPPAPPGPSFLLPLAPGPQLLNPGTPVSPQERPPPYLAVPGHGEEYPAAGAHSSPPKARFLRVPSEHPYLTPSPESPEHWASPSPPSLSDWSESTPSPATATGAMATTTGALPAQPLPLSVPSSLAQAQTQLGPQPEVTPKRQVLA

On to `COCCOC(=O)N1C(=O)[C@@]2(c3cc(C#CCCO)ccc31)[C@H](C(N)=O)[C@H]1C(=O)O[C@H](c3ccccc3)[C@H](c3ccccc3)N1[C@@H]2c1ccc(OCCO)cc1`, for which the composite z-score in experiment [1] was -0.0241; in experiment [2], 0.657; in [3], -0.0202; in [4] it was 0.48; in experiment [5], 1.43; in experiment [6] it was 1.1. For the same compound, the composite z-score in [7] was 1.17; in [9] it was 0.439; in experiment [10], -0.0994; in experiment [11] it was 1.54; in experiment [15], 3.02; in experiment [17] it was -0.161. For the same compound, the composite z-score in experiment [18] came out at 0.632; in [19], 0.992; in experiment [20], 0.0754. Also, the z-score was 0.478 (inactive) in experiment [8]; 1.94 (inactive) in [12]; 0.63 (inactive) in [13]; 2.82 (inactive) in experiment [14]; -0.187 (inactive) in [16].

Consider `COc1ccc([Si](C)(C)[C@H]2[C@H](CCO)O[C@@]3(C(=O)N(Cc4ccccc4)c4ccc(N5C(=O)c6ccccc6Oc6ccccc65)cc43)[C@@H]2C)cc1`, for which the composite z-score in experiment [1] is 0.342; in experiment [2], -0.393; in [3], -0.0591; in experiment [4], 0.606; in experiment [5], -0.0653; in experiment [6], 0.777. Moreover, the composite z-score is 0.79 in experiment [7]; -0.0173 in experiment [9]; -0.169 in [10]; 1.12 in experiment [11]; 1.94 in experiment [15]; -0.114 in [17]. Moreover, the composite z-score in experiment [18] is -0.355; in experiment [19], 0.427; in [20], -0.174. The z-score in [8] was -1.55 (inactive); in experiment [12], -0.234 (inactive); in [13], 0.723 (inactive); in [14], 4.27 (inactive); in experiment [16] it was 1.25 (inactive).

For `COC(=O)[C@@]1(Cc2ccccc2)[C@H]2c3cc(C(=O)N(C)C)n(CCn4cc([N+](=O)[O-])nc4C)c3C[C@H]2CN1C(=O)c1ccccc1`, the composite z-score in experiment [1] is 0.0989; in experiment [2], 0.227; in [3], -0.045; in experiment [4] it was 0.861; in experiment [5] it was 1.23; in experiment [6], 0.204. In addition, the composite z-score in [7] is 1.2; in experiment [9], 0.928; in experiment [10], -0.281; in experiment [11], 1.13; in [15] it was 3.63; in [17] it was 0.16. Besides, the composite z-score in experiment [18] was 0.0356; in experiment [19], 1.03; in experiment [20] it was -0.0088. The z-score in experiment [8] was -0.0393 (inactive); in [12] it was -1.54 (inactive); in experiment [13], 0.69 (inactive); in [14], 0.253 (inactive); in experiment [16], -0.592 (inactive).

For the compound `NC(=O)[C@H]1[C@@H]2C(=O)O[C@@H](c3ccccc3)[C@@H](c3ccccc3)N2[C@@H](c2ccc(O)cc2)[C@]12C(=O)Nc1ccccc12`, the composite z-score is 0.339 in experiment [1]; -1.11 in experiment [2]; -0.128 in experiment [3]; -0.171 in [4]; -1.37 in experiment [5]; 1.81 in experiment [6]. Besides, the composite z-score in experiment [7] was 0.653; in [9], -0.442; in experiment [10] it was -0.137; in experiment [11] it was -0.472; in [15], 2.99; in experiment [17] it was -0.139. Moreover, the composite z-score is -1.18 in experiment [18], -1.03 in [19] and -0.356 in experiment [20]. Besides, the z-score in experiment [8] was -0.977 (inactive); in experiment [12], 0.446 (inactive); in experiment [13], -0.732 (inactive); in experiment [14] it was 0.659 (inactive); in experiment [16], 0.13 (inactive).

Consider `Cc1ccc([C@H]2C(C(=O)O)=C[C@@H](C(C)(C)C)N2S(=O)(=O)c2ccc(C)cc2)cc1`, for which the composite z-score was 0.137 in experiment [1]; -0.0985 in experiment [2]; 0.17 in experiment [3]; 0.965 in experiment [4]; 1.55 in experiment [5]; 1.54 in experiment [6]. Besides, the composite z-score in experiment [7] turned out to be 1.17; in experiment [9] it was 0.734; in experiment [10], 0.235; in [11], 1.39; in [15], 3.25; in experiment [17], 0.118. For the same compound, the figures for the composite z-score in [18], in experiment [19] and in [20] were 0.101, 1.04 and 0.155, respectively. The z-score is -2.04 (inactive) in experiment [8]; -0.225 (inactive) in [12]; 0.289 (inactive) in [13]; 0.118 (inactive) in experiment [14]; -1.01 (inactive) in [16].

For the origin of these results see PubChem BioAssay.
